This is a sample that favours compounds with a hit; in the whole collection about 3.3% have one here.
PRMT1 FP inh: inhibitors of human PRMT1; recombinant PRMT1, activity-based probe fluorescence polarization; inhibition, % at 2.79 µM; 1.3% of 370,000 active;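 active = inhibition above about 21% made by adding two undisclosed values, limit read from the data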
Target sequence (Q99873 whole entry, looked up): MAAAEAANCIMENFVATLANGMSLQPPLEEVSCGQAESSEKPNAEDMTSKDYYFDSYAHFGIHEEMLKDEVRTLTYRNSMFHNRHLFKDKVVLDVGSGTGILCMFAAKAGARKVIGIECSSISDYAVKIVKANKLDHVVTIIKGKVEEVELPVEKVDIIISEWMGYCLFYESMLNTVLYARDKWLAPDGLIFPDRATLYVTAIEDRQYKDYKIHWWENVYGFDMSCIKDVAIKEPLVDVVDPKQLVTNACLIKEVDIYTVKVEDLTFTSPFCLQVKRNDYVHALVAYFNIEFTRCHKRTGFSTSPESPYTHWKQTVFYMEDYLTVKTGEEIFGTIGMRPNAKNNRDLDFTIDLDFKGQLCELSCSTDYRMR
PfG6PD inh: PfG6PD (Plasmodium falciparum) enzyme inhibition. AID 504690. PfGluPho enzyme, NADPH resazurin-diaphorase fluorescence. 0.78% of 350,000 active. inhibition, % at 20 µM;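 active = inhibition reaching at least a set limit at 20 µM in the primary screen, cut at about 59% in these data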
PfM18AAP inh-1: PfM18AAP enzyme inhibition. recombinant PfM18AAP, H-Glu-NHMec fluorogenic cleavage. inhibition, % at 7.35 µM. 1.2% of 290,000 active. AID 1822;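 active = inhibition above the campaign mean inhibition over all tested compounds plus 3 SD, cut at about 28% in these data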
UHRF1 binding: human UHRF1 methylated DNA binding inhibitors | Q96T88 | UHRF1 binding to methylated oligo, TR-FRET | inhibition, % at 4.4 µM | 0.75% of 370,000 active | AID 687016; in the data active = inhibition above about 21%;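 note: UHRF1 SRA domain binding a hemimethylated CpG hairpin DNA probe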
MBD2 DNA inh: inhibitors of human MBD2 binding to methylated oligonucleotide; Q9UBB5; TR-FRET; inhibition, % at 4.4 µM; 0.31% of 370,000 active; in the data active = inhibition above about 13%
PfM18AAP inh-2: confirmation of Plasmodium falciparum M18 aspartyl aminopeptidase inhibitors; shares compounds with PfM18AAP inh-1; recombinant PfM18AAP, H-Glu-NHMec fluorogenic cleavage; inhibition, % at 7.35 µM; 28% of 2,400 active; AID 2170;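 active = mean inhibition over replicate wells above the hit cutoff set for the earlier primary screen, cut at about 29% in these data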
CTSL1 counter: counter-screen for PFM18AAP inhibitors: confirmation of human cathepsin L inhibitors; shares compounds with PfM18AAP inh-1; AID 2178; 2,400 tested, under 10 active; inhibition, % at 5.96 µM; purified cathepsin L1, Z-Leu-Arg-MCA fluorescence;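 active = average inhibition across replicates above the hit cutoff set in the earlier primary screen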
Target sequence (P07711 whole entry, looked up): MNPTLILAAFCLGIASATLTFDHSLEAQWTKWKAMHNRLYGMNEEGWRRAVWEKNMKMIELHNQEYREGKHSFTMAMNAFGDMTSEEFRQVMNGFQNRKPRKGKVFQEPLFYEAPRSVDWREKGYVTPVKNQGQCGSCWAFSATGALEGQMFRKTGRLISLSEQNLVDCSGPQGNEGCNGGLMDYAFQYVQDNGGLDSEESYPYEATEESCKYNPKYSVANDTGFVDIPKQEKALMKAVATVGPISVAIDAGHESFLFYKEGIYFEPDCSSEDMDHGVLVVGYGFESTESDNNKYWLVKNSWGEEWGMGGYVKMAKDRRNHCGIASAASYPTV
Large screens that a line does not name were inactive (follow-up assays come after a bar, where shown).

S=C(c1ccc(-c2ccc(Cl)c(Cl)c2)o1)N1CCOCC1	none (no result: PRMT1 FP inh, UHRF1 binding, MBD2 DNA inh)
O=C(CCCN1C(=O)/C(=C\c2cccs2)SC1=S)Nc1cccc(C(=O)O)c1	none
COc1ccc(CN2CCNC(=O)C2CC(=O)N2CCCCO2)cc1OC (stereo not drawn)	none
Cc1ccc2[nH]c3c(c2c1)CCc1cn[nH]c1-3	PfM18AAP inh-1 33 | PfM18AAP inh-2 inactive | CTSL1 counter inactive
CCOC(=O)c1nc2sc(C)c(C)c2c(=O)[nH]1	none
Cc1ccccc1N1CCN(Cc2cc3c(cc2[N+](=O)[O-])OCO3)CC1	PfM18AAP inh-1 35 | PfM18AAP inh-2 inactive | CTSL1 counter inactive
Cc1nnc(NNS(=O)(=O)c2ccc(Cl)cc2)[nH]c1=O	PfM18AAP inh-1 72 | PfM18AAP inh-2 60 | CTSL1 counter inactive
CC(C)(C)c1ccc(O)c(N=Cc2cc3c(cc2[N+](=O)[O-])OCO3)c1	PfM18AAP inh-1 36 | PfM18AAP inh-2 90 | CTSL1 counter inactive
COc1ccccc1Cc1nnc(NC(=O)C2CCN(C(=O)c3ccco3)CC2)s1	PfM18AAP inh-1 42 | PfM18AAP inh-2 inactive | CTSL1 counter inactive
Cc1ccc(C)c(NC(=O)CCn2cnnn2)c1	none
O=C(c1ccc(F)cc1Cl)N(Cc1ccccn1)CC1CCCO1 (stereo not drawn)	none (no result: PfG6PD inh, PfM18AAP inh-1)
CCOC(=O)C(Cc1ccnc2ccccc12)=NO	none (no result: PfM18AAP inh-1)
O=[N+]([O-])c1cccc(-c2cn3nc(-c4ccccc4)c(-c4ccccc4)nc3n2)c1	none
COc1cccc2sc(NNC(=O)C3=COCCO3)nc12	PfM18AAP inh-1 43 | PfM18AAP inh-2 inactive | CTSL1 counter inactive
CCn1c(=O)c2c(nc3n2CCN3c2ccccc2)n(C)c1=O	none
COc1cc(/C=N/Nc2cc(C)nc(NS(=O)(=O)c3ccccc3)n2)ccc1O	PfM18AAP inh-1 32 | PfM18AAP inh-2 inactive | CTSL1 counter inactive
COc1ccc(C(=O)Nc2ccc(OCC(F)(F)C(F)F)c(C(F)(F)F)c2)cc1OC	none
CCC(CC)c1nnc(NC(=O)c2ccc3c(c2)OCO3)s1	PfM18AAP inh-1 36 | PfM18AAP inh-2 inactive | CTSL1 counter inactive
COc1ccc(CN2C[C@H](COCc3ccccc3)Oc3cccc(N4CCCC4)c3S2(=O)=O)cc1	none (no result: PfG6PD inh, PfM18AAP inh-1)
O=C(Nc1ccc(Cl)cc1Cl)Nn1cnnc1	PfM18AAP inh-1 83 | PfM18AAP inh-2 77 | CTSL1 counter inactive
Cc1cc(NN)nc(NS(=O)(=O)c2ccc(Cl)cc2)n1	PfM18AAP inh-1 37 | PfM18AAP inh-2 inactive | CTSL1 counter inactive
CN1/C(=C\C(=O)COC(=O)c2ccc(O)c(O)c2)C(C)(C)c2ccccc21	PfM18AAP inh-1 45 | PfM18AAP inh-2 inactive | CTSL1 counter inactive
CCN1C(=O)/C(=C2/SC(C)=C(C)N2CC)SC1=S	PfM18AAP inh-1 38 | PfM18AAP inh-2 inactive | CTSL1 counter inactive
NNc1ccc2c(C(F)(F)F)cc(C(F)(F)F)nc2n1	PfM18AAP inh-1 45 | PfM18AAP inh-2 inactive | CTSL1 counter inactive
Cc1ccc(NC(=O)NNc2cccc(Cl)n2)cc1	PfM18AAP inh-1 53 | PfM18AAP inh-2 inactive | CTSL1 counter inactive
O=C(NNc1nc2cc3c(cc2s1)OCO3)c1ccccc1	PfM18AAP inh-1 48 | PfM18AAP inh-2 inactive | CTSL1 counter inactive
Cc1ccc(C)c(NC(=O)c2ccc3ccccc3n2)c1	none
Brc1ccc2nc(CSc3ncn[nH]3)cn2c1	PfM18AAP inh-1 66 | PfM18AAP inh-2 30 | CTSL1 counter inactive
COc1ccc(NC(=S)NNc2ccc(S(=O)(=O)Nc3ccccc3C(=O)O)cc2[N+](=O)[O-])cc1	PfM18AAP inh-1 64 | PfM18AAP inh-2 42 | CTSL1 counter inactive
O=C(c1cnn(C(=O)COc2ccccc2F)c1)c1cc(F)ccc1O	PfM18AAP inh-1 43 | PfM18AAP inh-2 inactive | CTSL1 counter inactive
CN1/C(=C\C(=O)CSc2cccc[n+]2[O-])C(C)(C)c2ccccc21	PfM18AAP inh-1 49 | PfM18AAP inh-2 inactive | CTSL1 counter inactive
CC(=C1SC(=S)NC1=O)c1ccc(Cl)c(O)c1	none (no result: PfG6PD inh, PfM18AAP inh-1)
COc1ccc(OC)c(S(=O)(=O)CC(=O)c2cc3ccc(OC)cc3oc2=O)c1	none (no result: PRMT1 FP inh, UHRF1 binding, MBD2 DNA inh)
C(=N\Nc1ncnc2sc3c(c12)CCC3)/c1ccncc1	PfM18AAP inh-1 48 | PfM18AAP inh-2 inactive | CTSL1 counter inactive
Cc1nc2ccccn2c1C(=O)NNC(=O)Nc1ccccc1	PfM18AAP inh-1 66 | PfM18AAP inh-2 67 | CTSL1 counter inactive
CNC(=S)NNC(=O)c1sccc1C	PfM18AAP inh-1 35 | PfM18AAP inh-2 inactive | CTSL1 counter inactive
COc1cccc(C(=O)n2ccc3ccc(-c4ccc5ccn(Cc6ccccc6)c5c4)cc32)c1	none (no result: PfG6PD inh, PfM18AAP inh-1)
Cn1nc(-c2ccccc2)nc1-c1ccccc1	none (no result: PfM18AAP inh-1)
Cc1ccc(C)c(NC(=O)Nn2cnnc2)c1	PfM18AAP inh-1 60 | PfM18AAP inh-2 41 | CTSL1 counter inactive
O=C(NNc1nc2ccccc2nc1C(F)(F)F)c1ccccc1	PfM18AAP inh-1 34 | PfM18AAP inh-2 inactive | CTSL1 counter inactive
COc1ccc(C[N+]2=C(N)N[C@@]3(C=C(C)Cn4c(=O)n(-c5ccccc5)c(=O)n43)C2)c(OC)c1	none (no result: PfG6PD inh, PfM18AAP inh-1)
COc1ccccc1NS(=O)(=O)c1cccc(NC(=O)Nc2ccccc2)c1	none
COC(=O)C1=C(C)N(Cc2ccc3c(c2)OCO3)C(=O)C1	PfM18AAP inh-1 34 | PfM18AAP inh-2 inactive | CTSL1 counter inactive
COc1cccc(/C=N/c2sc(Cc3ccccc3)c(C)c2C(N)=O)c1O	PfM18AAP inh-1 34 | PfM18AAP inh-2 inactive | CTSL1 counter inactive
O=C1[C@@H]2Cc3c([nH]c4ccccc34)C(c3ccccc3)N2C(=O)CN1C1CCN(Cc2ccccc2)CC1 (stereo partly drawn)	PfM18AAP inh-1 41 | PfM18AAP inh-2 inactive | CTSL1 counter inactive
Cc1cccc(OCCSc2nc(N)cc(N)n2)c1	PfM18AAP inh-1 42 | PfM18AAP inh-2 inactive | CTSL1 counter inactive
COc1cc(/C=N/Nc2nc(C)nc3c2cnn3-c2ccccc2)ccc1O	PfM18AAP inh-1 33 | PfM18AAP inh-2 inactive | CTSL1 counter inactive
OCC[C@H]1C[C@H](O)[C@@H](O)[C@@]2(OCc3ccccc32)O1	none (no result: PfM18AAP inh-1)
O=C(NCC1CCCO1)NC1(C(F)(F)F)Oc2ccccc2O1 (stereo not drawn)	PfM18AAP inh-1 37 | PfM18AAP inh-2 inactive | CTSL1 counter inactive
CCn1c(=O)n(CC)c2cc(N3CCCC3)c(NC(=O)c3c(F)cccc3F)cc21	PfM18AAP inh-1 35 | PfM18AAP inh-2 inactive | CTSL1 counter inactive
CC(C)(C)CCNc1nc(-c2ccccn2)nnc1-c1ccccc1	none (no result: PfG6PD inh, PfM18AAP inh-1)
O=C(NNc1cccc(Cl)n1)Nc1cccc(Cl)c1	PfM18AAP inh-1 52 | PfM18AAP inh-2 49 | CTSL1 counter inactive
Cc1cc(C)nc(SCc2cn3cc(Cl)ccc3n2)n1	none
Cc1ccc(-c2nc3ccc(Cl)cn3c2CC2CCCCC2)cc1	none (no result: PfG6PD inh, PfM18AAP inh-1)
Cc1cccc(-c2nnc(SCC(=O)c3ccc(F)cc3)n2C)c1	none (no result: PfG6PD inh, PfM18AAP inh-1)
Cn1c(N)c(C(=O)N/N=C/c2ccccc2)sc1=S	PfM18AAP inh-1 34 | PfM18AAP inh-2 inactive | CTSL1 counter inactive
C=CCn1c(COc2ccc(C)cc2)nnc1SCC(=O)c1ccc(-c2ccccc2)cc1	none (no result: PfG6PD inh, PfM18AAP inh-1)

Source: PubChem BioAssay
